From PubChem BioAssay (NCI)
This is part of a sample that, as a whole, favours compounds with a hit. Of some 83,000 tested, about 20% had one in any assay.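 Cell lines were cultured in 96-well plates, exposed to a single compound concentration, and assessed for percent growth 48 hours later.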 A number with no mark means an inactive call. Activity calls are given as the source filed them.

test system: SNB-75 CNS; experiment: NCI-60 one-dose screen, 48 h (100 = growth as untreated, 0 = no growth, -100 = all killed); settings: 10 µM unless noted
Protocol: Growth inhibition of the SNB-75 human tumor cell line is measured as a screen for anti-cancer activity. Cells are grown in 96 well plates and exposed to the test compound for 48 hours. Compounds are tested at a single concentration, which is 10^-5 M for most compounds. The reported endpoint is percent growth (GI% or GIPRCNT), where numbers from 0 - 100% represent growth inhibition, and numbers from -100% - 0 represent cell death. For example, a value of 40 represents 60% growth inhibition. A value of 0 means no net growth occurred over the course of the experiment. A value of -40 indicates 40% of cells at the beginning of the experiment died by the end of the experiment. A value of -100 means all cells are dead at the end of the experiment.
NCI-60 Human Tumor Cell Lines Screen was performed using the standard one-dose NCI protocol, which is described in more detail at https://dtp.cancer.gov/discovery_development/nci-60/default.htm.
Compounds with GIPRCNT values below 10 were considered active. Activity score was based on GIPRCNT using the following formula: […]
Score is 0 for GIPRCNT values of 100 or above, 50 for GIPRCNT values of 0, and 100 for GIPRCNT values of -100.

| SMILES | growth |
| --- | --- |
| Cc1ccc(OCC(=O)Nc2ccc(Oc3ccccc3)cc2)c([N+](=O)[O-])n1 | 78.8% |
| NS(=O)(=O)c1ccc(-n2nc(-c3ccc(Br)cc3)ccc2=O)cc1 | 8.35% [100 µM] (active) |
| O=C(CNC(=O)c1cccc2ccccc12)Nc1ccccc1Oc1cccc(O)c1 | 4.28% [5 µM] (active) |
| COc1cc(/C=C/C(=O)C(C(=O)/C=C/c2ccc(OC(=O)CCNc3nnc(C)s3)c(OC)c2)C(=O)CCNc2nnc(C)s2)ccc1OC(=O)CCNc1nnc(C)s1 | -13.6% (active) |
| Oc1c(N=Nc2nn[nH]n2)ccc2ccccc12 | 143% |
| COc1ccc(-c2c3c(N)nc(-c4ccncc4)nc3nc3c2c(C)nn3-c2ccccc2)cc1 | 80.6% |
| CSc1nc(N)c2c(n1)N(C)C=NS2(=O)=O | 93.3% |
| CC[C@@H](C)/C=C(C)/C=C/C(=O)c1c(O)c(-c2ccc(O)cc2)cn(OC2CC(=O)CCC(C)OC(=O)CC2O)c1=O (stereo not given in full) | 18% |
| O=C(CN1CCN(c2ccc(Cl)cc2)CC1)N1CCN(c2nnc(-c3ccccc3)c(-c3ccccc3)n2)CC1 | 65.8% |
| CC[n+]1c(/C=C/c2ccc(N3CCCC3)cc2)cccc1/C=C/c1ccc(N2CCCC2)cc1 | -92.7% (active) |
| O=C(Nc1ccccc1OC(=O)c1ccccc1)c1ccccc1 | 101% |
| C[C@H](C(=O)N[C@@H](Cc1ccc(-c2ccccc2)cc1)C(=O)NC1CC(C)(C)NC(C)(C)C1)c1ccc(-c2ccccc2)c(F)c1 | 13.3% |
| CCOC(=O)CNC(=O)C1(NC(=O)CNC(=O)OCc2ccccc2)CCCC1 | 83.9% |
| C=C(CN1CCc2c([nH]c3ccccc23)C1)c1ccc(C(=O)Nc2ccon2)cc1 | 96.6% |
| CCOc1cc(/C=C/C(=O)C(C(=O)/C=C/c2ccc(OC(=O)CNc3nc4ccccc4[nH]3)c(OCC)c2)C(=O)CNc2nc3ccccc3[nH]2)ccc1OC(=O)CNc1nc2ccccc2[nH]1 | -18.1% (active) |
| O=C(/C=C/c1ccc([N+](=O)[O-])cc1)c1ccc2c3c(cccc13)CC2 | 89% |
| C=CCNC(=O)/C(=C/c1cccc([N+](=O)[O-])c1)NC(=O)c1ccccc1 | 87.5% |
| O=C1NC(=O)/C(=C/c2ccc(Cl)cc2Cl)N1 | 83.7% |
| O=C(CNC(=O)c1cccc2ccccc12)Nc1ccccc1Oc1ccc(O)cc1 | 19.7% [5 µM] |
| COc1cccc2c1C(=O)c1c(O)c3c(c(O)c1C2=O)C[C@@](O)(C(C)=O)C[C@@H]3O[C@H]1C[C@H](N)[C@H](O)[C@H](C)O1 | -91.4% (active) |

| SMILES | growth |
| --- | --- |
| N#CC(C#N)C(C#N)C#N | 82% |
| COc1cccc(N2CCN(CC(=O)N3CCN(c4nnc(-c5ccc(Cl)cc5)c(-c5ccc(Cl)cc5)n4)CC3)CC2)c1 | 76.3% |
| CCOC(=O)c1cc2oc(/C=C/c3cc(=O)c4cc(Cl)ccc4o3)cc2[nH]1 | 73% |
| O=C(CNc1ccc2c(c1)C(=O)c1ccccc1C2=O)Nc1ccc2c(c1)C(=O)c1ccccc1C2=O | -51.4% (active) |
| COc1ccc(C(=O)COc2ccc(/C=C3\Oc4ccc5ccccc5c4C3=O)cc2)cc1 | 75.5% |
| O=C(Nc1ccccc1S)c1ccccc1 | 81.7% |
| CCCCCCCC[Si](OCC)(OCC)OCC | 85.2% |
| Cc1ccc(S(=O)(=O)NCCN2c3nc4ccccc4cc3Sc3cc4ccccc4nc32)cc1 | -13% (active) |
| COc1ccc2cc(-c3nc4ccccc4[nH]3)c(=O)oc2c1 | 126% |
| Nc1ccn(C2O[C@H](CO)[C@@H](O)[C@@H]2O)c(=O)n1 (stereo not given in full) | 78.6% |
| CCN1CC2=C(Nc3nc(SC)[nH]c(=O)c3C2c2cc(OC)c(OC)c(OC)c2)/C(=C/c2cc(OC)c(OC)c(OC)c2)C1 (stereo not given) | 92.2% |
| COc1ccc2ncccc2c1Cc1c(OC)ccc2ncccc12 | 44.1% |
| C[C@@H]1C[C@@H]([C@@H](CC2CC(=O)NC(=O)C2)OC(=O)CC(=O)c2ccccc2)C(=O)[C@@H](C)C1 | 17.8% |
| COc1cc(/C=N/NC(=O)c2ccc(C(F)(F)F)nc2Nc2ccc(Cl)cc2C)ccc1O | 19.7% |
| COc1ccc2c(c1)CC[C@@H]1[C@@H]2CC[C@]2(C)[C@@H](O)C(=O)C[C@@H]12 | 97.2% |
| N=C1c2nc3n(c2C(=O)c2nc4n(c21)CCCCC4)CCCCC3 | 105% |
| COc1ccccc1-n1c(-c2ccc(O)cc2C)cn2c3c(=O)[nH]c(=O)n(C)c3nc12 | 7.76% (active) |
| NS(=O)(=O)c1cc(C2(O)NC(=O)c3ccccc32)ccc1Cl (stereo not given) | 91.4% |
| O=C(Nc1ccccc1)P(=O)(O)c1ccccc1 | 78.8% |
| COc1cccc(-c2nc3cc(NC(=O)c4ccc(Cl)c(C#N)c4)ccc3o2)c1 | -2.82% (active) |
